Screening data from PubChem BioAssay.
Many of the other results were omitted from the sample, so hits are more common in it than they were.
Sfp PPTase inh: qHTS Assay for Inhibitors of Bacillus subtilis Sfp phosphopantetheinyl transferase (PPTase). Biochemical Sfp PPTase activity, qHTS. Potency, µM, without a hit: largest response in the series, negative = inhibition, actives largely listed as inhibitors. 310,000 compounds, 3.5% hits;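 also: the enzyme is Sfp with the accession as filed and its product quenches rhodamine fluorescence; 0% = enzyme reaction without inhibitor and -100% = no enzyme wells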
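Fluorescence-quenching assay: 15 nM Sfp-PPTase preincubated 15 min at room temperature with compound, then 5 uM rhodamine-CoA and 12.5 uM BHQ-2-labelled YbbR peptide added. Fluorescence (ex 525/em 598 nm) read at start and after 30 min; difference gives rate.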
GRP78 ERSR act: qHTS for Inducers of the Endoplasmic Reticulum Stress Response (ERSR) in Human Glioma: qHTS; U87-MG GRP78 promoter luciferase reporter, 16 h; Potency, µM, for inactives: at the top dose activation, usual class: activators; 420,000 compounds, 0.02% hits; AID 602332, 2012; also: series mostly up to about 76 µM; % of control where 0% means no effect; nearly all actives have a fitted effect of over 35% in size
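Stably transfected U87-MG glioma cells carrying a GRP78-based luciferase sensor; 16 h compound incubation. Luminescence end-point read 10 min after Bright-Glo addition at room temperature.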
ALOX12 inh: Primary qHTS assay for inhibitors of human arachidonate 12S-lipoxygenase (ALOX12): Round 2; Polyunsaturated fatty acid lipoxygenase ALOX12 (Homo sapiens), P18054; purified 12hLO, xylenol orange hydroperoxide absorbance; Potency, µM (top dose mostly 108 µM), without a hit: at the highest dose activity change, negative = inhibition, hits mostly inhibitors; 580,000 compounds, 1.1% hits; AID 1671190, 2021; also: % is scaled to controls: 0 for no effect and ±100 for the full control effect
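Purified human 12hLO at 150 nM in 25 mM Hepes, 0.01% Triton X-100, pH 7.0, preincubated 15 min at room temperature with compound. Reaction started with 40 uM arachidonic acid, 30 min at room temperature. Hydroperoxide measured by Fe-xylenol orange, 573/405 nm absorbance ratio.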
G9a inh: qHTS Assay for Inhibitors of Histone Lysine Methyltransferase G9a; Histone-lysine N-methyltransferase EHMT2 (Homo sapiens), Q96KQ7; G9a H3K9 monomethylation, AlphaScreen, 2 h; Potency, µM (titrated, usually from 102 µM), inactives show at the top dose activity, negative = inhibition, actives largely listed as inhibitors; 350,000 compounds, 8.8% hits; also: % is scaled to controls: 0 for no effect and ±100 for the full control effect; nearly all actives have a fitted effect of over 75% in size
Target sequence (Q96KQ7 913-1193 limits assumed): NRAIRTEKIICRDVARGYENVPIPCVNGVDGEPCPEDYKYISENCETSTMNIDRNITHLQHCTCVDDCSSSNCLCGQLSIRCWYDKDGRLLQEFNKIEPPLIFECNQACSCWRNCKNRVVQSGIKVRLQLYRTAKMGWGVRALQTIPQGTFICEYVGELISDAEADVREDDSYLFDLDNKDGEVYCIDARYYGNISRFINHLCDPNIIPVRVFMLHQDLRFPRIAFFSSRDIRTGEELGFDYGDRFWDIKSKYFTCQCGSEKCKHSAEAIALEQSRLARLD
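Compounds were preincubated with 20 nM G9a for 15 min, after which biotinylated H3K9 peptide (500 nM) and SAM (20 uM) started a 2 h room-temperature reaction. Monomethylated product was quantified by antibody-based AlphaScreen chemiluminescence.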
VDR inh: Inhibitors of the vitamin D receptor (VDR): qHTS | VDR-SRC2-3 peptide fluorescence polarization, 2 h | AID 504847, 2011 | 400,000 compounds, 0.93% hits | Potency, µM, for the others: max response, negative = inhibition, usual class: inhibitors; also: % is scaled to controls: 0 for no effect and ±100 for the full control effect
Target sequence (P11473 whole entry, looked up): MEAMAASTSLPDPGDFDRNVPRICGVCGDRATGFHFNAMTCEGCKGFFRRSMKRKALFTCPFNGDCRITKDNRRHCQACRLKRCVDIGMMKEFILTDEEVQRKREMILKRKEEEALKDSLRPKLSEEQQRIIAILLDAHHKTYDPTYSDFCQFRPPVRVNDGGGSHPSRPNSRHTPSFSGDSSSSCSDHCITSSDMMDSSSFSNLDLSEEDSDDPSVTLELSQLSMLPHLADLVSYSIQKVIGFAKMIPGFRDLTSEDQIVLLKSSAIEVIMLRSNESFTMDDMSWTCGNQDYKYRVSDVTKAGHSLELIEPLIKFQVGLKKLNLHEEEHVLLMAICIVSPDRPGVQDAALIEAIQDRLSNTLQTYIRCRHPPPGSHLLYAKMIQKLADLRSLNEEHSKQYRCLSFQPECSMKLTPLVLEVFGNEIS
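FP read-out; VDR + SRC2-3 coactivator peptide; 23 nl compound by pintool; 2 h RT incubation; reagents held at 4 deg C, protected from light.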
Starred values were filed as active, the others as inactive; ? = inconclusive; . = no result given; [ ] = remark or other dose. Calls follow the shape of the dose curve; as a rule, active = well fitted curve in the direction sought with a large enough effect; inconclusive = small, poorly fitted or top-dose-only effect, or another doubt; inactive = no such curve, though single readings can be large; an effect the other way counts as inactive or inconclusive. Potency is read from the fitted curve at half-maximal effect.

SMILES	Sfp PPTase inh	GRP78 ERSR act	ALOX12 inh	G9a inh	VDR inh
O=C(Cc1ccccc1)Nc1cccc(N2C(=O)C=CC2=O)c1	-86%	-14%	-23%	0.35µM*	?
c1ccc(N/N=C(\Cc2ncc[nH]2)c2ccccc2)cc1	-6%	-1%	?	2.8µM*	-27%
O=C1/C(=C/c2cccc3ccccc23)Cc2ccccc21	.	.	-27%	.	.
CS(=O)(=O)Nc1cccc(-c2ccc3ncnc(NCCN4CCOCC4)c3c2)c1	34%	3%	?	-8%[0.501 µM]	-7%
CNC(=O)C1CCN(Cc2nnnn2-c2ccccc2)CC1	.	.	-8%	.	.
Cc1ccc2cc(CSc3nnc(C(F)(F)F)n3C)c(Cl)nc2c1C	.	.	-9%	.	.
CCOc1ccc(C(=O)NC2CCN(C(=S)NCc3ccco3)CC2)cc1	7.1µM*	-1%	8%	?	-1%
CCOc1ccc(CNc2ncc(-c3ccccc3)n2C)cc1	-7%	-1%	?	32µM*	-14%
CCOc1cc2[nH]c(=S)n(Cc3ccc(C(=O)NCCCN4CCOCC4)cc3)c(=O)c2cc1OCC	12%	8%	16%	25µM*	-13%
Cc1ccc(-c2cnc(NCc3c(F)cccc3Cl)n2C)cc1	.	5%	-13%	7.1µM*	-1%
CC1(OC(=O)c2ccco2)C(=O)C=C2C=C(C3CC3)OC=C2C1=O (stereo not given)	17%	-2%	45µM*	.	?
CCCCNC(=S)N1CCN(Cc2ccc3c(c2)OCO3)CC1	14µM*	-2%	?	11µM*	-9%
CCn1cc(C(=O)O)c(=O)c2cc(F)c(N3CCN(C(=S)NC(=O)c4ccccc4F)CC3)cc21	-1%	-3%	11%	?	2%
O=c1cc2oc3cc(O)c(O)cc3c(-c3ccccc3O)c-2cc1O	79µM*	17%	.	16µM*	?
CCCNc1nc2ccccc2nc1C(=O)Nc1ccc(OC)cc1	.	.	-46%	.	.
CC(C)CNC(=O)CCc1cccnc1	.	.	-6%	.	.
CC1CCc2c(nc3ncnn3c2NCCN(C)C)C1 (stereo not given)	-10%	1%	9%	4µM*	-18%
CC(=O)NCCNc1ncnc2ccc(-c3ccccc3C)cc12	12%	-1%	-9%	2%[0.501 µM]	45µM*
O=C(NC1CCCC1)c1csc2ccccc12	.	.	-60%	.	.
CCCCn1c(CCC)nc([N+](=O)[O-])c1Sc1ccc(Cl)cn1	-5%	-1%	-14%	14µM*	-14%
COc1ccc(-c2cnc([C@@H]3COCCN3C3CCCCC3)[nH]2)cc1	.	.	-3%[176 µM]	.	.
CN(Cc1ccco1)c1ncnc2ccc(-c3ccccc3C(F)(F)F)cc12	?	-3%	?	-27%[0.501 µM]	32µM*
CCn1c(C)[n+](CC)c2ccc(C(=O)N(C)c3ccccc3)cc21	-7%	-4%	?	35µM*	0%
c1ccc2c(CNCCN3CCOCC3)cccc2c1	15%	-1%	?	?	0%
CN(Cc1ccco1)c1cc(-c2ccccc2Cl)ncn1	-25%	-3%	-17%	.	45µM*
SMILES	Sfp PPTase inh	GRP78 ERSR act	ALOX12 inh	G9a inh	VDR inh
COc1ccc(OC)c(-n2c(-c3cccc(S(=O)(=O)N(C)C)c3)n[nH]c2=S)c1	-11%	-2%	-2%	2.5µM*	21%
CCOc1ccccc1/C=N/Nc1nc2c(N)ncnc2n1[C@H]1O[C@@H](CO)[C@H](O)[C@@H]1O	56µM*	-5%	?	10%[59 µM]	0%
COc1ccc(/C=N/n2c(C)nnc2C)c(OC)c1OC	9%	0%	492%	22%[59 µM]	1%
CC[n+]1c(/C=C/c2c[nH]c3ccccc23)ccc2cc(C)ccc21	?	-13%	?	35µM*	20%
CC1=NCCN1S(=O)(=O)c1cc([N+](=O)[O-])ccc1Cl	14%	-4%	-8%	45µM*	3%
Cc1c(Cl)cnc(NC(=O)COC(=O)c2cc3c(s2)CCC(C)C3)c1Cl (stereo not given)	9%	0%	-9%	35µM*	4%
CCOc1ccc2nc(SCC(=O)N(CC(C)C)c3c(N)n(Cc4ccccc4)c(=O)[nH]c3=O)[nH]c2c1	.	-2%	-4%	50µM*	-17%
CC(C)C(NC(=O)c1ccccc1Cl)C(C)C	.	.	-6%	.	.
O=C(COC(=O)COc1ccccc1)NCc1ccco1	.	-4%	?	-7%[0.501 µM]	-21%
CCOC(=O)C1=C(C)C(c2cccc(Oc3ccccc3)c2)NC(=S)N1 (stereo not given)	-10%	-2%	40µM*	4%[59 µM]	-24%
O=C(Cc1n[nH]c(=O)c2ccccc12)Nc1ccccc1	.	.	-1%	.	.
c1ccc(Nc2cc3c(cn2)CN(Cc2c[nH]c4ccccc24)CCN3)cc1	.	.	17%[176 µM]	.	.
Cc1[nH]n(C(N)=S)c(=O)c1C(c1ccccc1)C(C#N)C#N (stereo not given)	-16%	3%	?	?	?
N#C[C@H]1[C@H](c2ccccc2)[C@](C#N)(C(=O)c2ccccc2)[C@@H]2C=Cc3ccccc3N21	2%	.	.	25µM*	.
Cc1cc(Br)ccc1OCCCCN1CCCCC1	45µM*	-6%	?	?	-16%
CCOc1ccc(C(=O)/C=C/c2ccccc2O)cc1	.	.	-1%	.	.
COc1ccc(C(=O)c2ccc(OC)cc2OC)cc1	7%	-2%	0%	.	11%
Nc1nonc1C(=O)NCCN=Cc1cc(Cc2ccccc2)cc(Br)c1O	10%	5%	.	-3%	-7%
COCCCN1C(=O)C(=O)/C(=C(/O)c2ccccc2)C1c1ccc(N(C)C)cc1 (stereo not given)	-3%	5%	?	45µM*	4%
O=C1c2ccccc2C2=Nc3ccccc3SC(c3ccc(Cl)cc3)C12 (stereo not given)	1%	-4%	27%	11µM*	-3%
CCOc1ccc(N2C(=O)CC(N3CCN(c4ccccc4OC)CC3)C2=O)cc1 (stereo not given)	8%	1%	?	.	-31%
Cc1cc(=O)c2c(O)c(O)ccc2o1	79µM*	?	?	1.8µM*	5%
CC(=O)Nc1ccc(CN2CC(N(C)c3ccccc3C)C2)cc1	.	.	3%[176 µM]	.	.
